A number with no mark means an inactive call. Results filed as inconclusive are left out. The source made the active and inactive calls. Unless noted, the call rests on the fitted dose curve; in most records, active means well fitted curve in the direction sought with a large enough effect in the repeat runs; inconclusive means weak or mixed curves; inactive means no such curve, though single readings can be large; an effect the other way counts as inactive or inconclusive.

Here are results for 7 compounds from PubChem BioAssay (Tox21).

The nature of assay [1]: qHTS assay for small molecules that induce genotoxicity in human embryonic kidney cells expressing luciferase-tagged ATAD5 (AID 651632). Further: nearly all actives have a fitted effect of over 15% in size. Further: potency means the concentration at half of the fitted maximal effect. In short, it runs like this:
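HEK293T cells carrying luciferase-tagged ATAD5 were given compound or DMSO vehicle and incubated 16 hr at 37C, 5% CO2. Luciferase activity was read after 30 min at room temperature with Amplite; a rise signals genotoxic stress.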

The nature of assay [2]: qHTS assay for small molecule agonists of the p53 signaling pathway - cell viability (AID 651633; calls by dose curve; further: nearly all actives have a fitted effect of over 30% in size; further: potency means the concentration at half of the fitted maximal effect). The essentials: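 Viability counter-read: CellTiter-Glo luminescence (30 min, room temperature) in the same p53RE-bla plates. These plates had been exposed to compounds for 16 h at 37 C.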
In general terms: In qHTS, concentration-response curves come from the screen itself.

Assay [3] is described as follows: qHTS assay for small molecules that induce genotoxicity in human embryonic kidney cells expressing luciferase-tagged ATAD5 - cell viability (AID 651634; calls by dose curve; further: nearly all actives have a fitted effect of over 25% in size; further: potency means the concentration at half of the fitted maximal effect). In short, it runs like this: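 HEK293T cells carrying luciferase-tagged ATAD5, 2,000 cells/well, exposed to compound for 15.5 hr at 37C. Viability read as live-cell protease activity by CellTiter-Fluor fluorescence after 30 min at 37C.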

The nature of assay [4]: qHTS assay for small molecule disruptors of the mitochondrial membrane potential - cell viability (AID 720634; calls by dose curve; further: nearly all actives have a fitted effect of over 20% in size; further: potency means the concentration at half of the fitted maximal effect). The essentials: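 HepG2 cells, 2,000 per well, attached overnight, then treated 1 hr at 37 C, 5% CO2. Viability read as ATP by CellTiter-Glo luminescence after 30 min at room temperature. Read in the same wells as the m-MPI membrane-potential dye assay.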
Assay [5] is described as follows: qHTS assay to test for compound auto fluorescence at 590 nm (red) in HepG2 cells (AID 720674). The essentials: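 1 hr compound incubation on HepG2 cells, 37 C, 5% CO2; plate read ex 540 nm / em 590 nm; intensities reported as Rose Bengal sodium equivalents.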
Assay [6] is described as follows: qHTS assay to test for compound auto fluorescence at 535 nm (green) in HepG2 cells (AID 720675).
A short description of assay [7]: qHTS assay to test for compound auto fluorescence at 460 nm (blue) in HEK293 cells (AID 720678). In short, it runs like this:
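After cell attachment (4-5 hr, 37C), compounds were pinned onto HEK293 monolayers in 10% dialyzed FBS medium. The blue channel (405/460 nm) was read following overnight culture. Equivalency was calculated against triamterene.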

Assay [8] is described as follows: qHTS assay to test for compound auto fluorescence at 590 nm (red) in HEK293 cells (AID 720679). In short, it runs like this:
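Plates of HEK293 cells (10% dialyzed FBS) are treated with 23 nL compound or DMSO vehicle after a 4-5 hr attachment period, incubated overnight at 37C, and read for red fluorescence at 540/590nm.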

Assay [9] is described as follows: qHTS assay to test for compound auto fluorescence at 535 nm (green) in HEK293 cells (AID 720680).
Assay [10] is described as follows: qHTS assay to test for compound auto fluorescence at 460 nm (blue) in HEK293 cell free culture (AID 720681). The essentials: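 Blue fluorescence (Ex 405/Em 460 nm, triamterene-equivalent) was read immediately after pin transfer of compound or DMSO into medium (DMEM, 10% FBS) without cells.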
Assay [11] can be described thus: qHTS assay to test for compound auto fluorescence at 535 nm (green) in HEK293 cell free culture (AID 720682). The essentials:
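Fluorescein serves as the green reference fluorophore; each compound's intrinsic emission at 535 nm (excitation 485 nm) is reported as an equivalent amount of that dye, measured in serum-containing DMEM without cells.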

Assay [12] is described as follows: qHTS assay to test for compound auto fluorescence at 590 nm (red) in HEK293 cell free culture (AID 720683). In short, it runs like this:
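Red-channel autofluorescence of compounds in culture medium (DMEM, 10% FBS), no cells, measured at 540/590 nm. Rose Bengal sodium is the reference fluorophore for equivalence.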

Assay [13] in a line: qHTS assay to test for compound auto fluorescence at 590 nm (red) in HepG2 cell free culture (AID 720684). The essentials:
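Steps: dispense MEM/10% FBS medium, no cells; pin compound or DMSO vehicle; read red channel, Ex/Em 540/590 nm. Output given as Rose Bengal sodium equivalents.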

Assay [14] in a line: qHTS assay to test for compound auto fluorescence at 460 nm (blue) in HepG2 cell free culture (AID 720685). The essentials: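 Compound (23 nL) or DMSO pinned into cell-free MEM with 10% FBS; blue fluorescence read at 405/460 nm excitation/emission, expressed as auto-fluorescence equivalency to triamterene.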
Assay [15] can be described thus: qHTS assay to test for compound auto fluorescence at 535 nm (green) in HepG2 cell free culture (AID 720686).
Assay [16] is described as follows: qHTS assay to test for compound auto fluorescence at 460 nm (blue) in HepG2 cells (AID 720687). In short, it runs like this:
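Blue-channel autofluorescence (Ex/Em 405/460 nm, triamterene-equivalent) was measured after 1 hr compound exposure at 37 C, 5% CO2. Cells were HepG2, plated overnight at 37 C in MEM plus 10% FBS.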

For assay [17], the target named is Glucocorticoid receptor (Homo sapiens) (UniProt P04150). The assay is described as follows: qHTS assay to identify small molecule agonists of the glucocorticoid receptor (GR) signaling pathway (AID 720691; active means well fitted activation curve with a large enough effect in the signal ratio in the repeat runs, not every such curve was filed as active; the % refers to the signal ratio). The essentials: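 GR-bla HeLa cells carrying a GRE-driven beta-lactamase reporter, exposed to compounds for 18 h at 37 C. Reporter activation read as fluorescence after 2 h with LiveBLAzer B/G FRET substrate at room temperature.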
Sequence of Glucocorticoid receptor (Homo sapiens) (P04150 whole entry, looked up): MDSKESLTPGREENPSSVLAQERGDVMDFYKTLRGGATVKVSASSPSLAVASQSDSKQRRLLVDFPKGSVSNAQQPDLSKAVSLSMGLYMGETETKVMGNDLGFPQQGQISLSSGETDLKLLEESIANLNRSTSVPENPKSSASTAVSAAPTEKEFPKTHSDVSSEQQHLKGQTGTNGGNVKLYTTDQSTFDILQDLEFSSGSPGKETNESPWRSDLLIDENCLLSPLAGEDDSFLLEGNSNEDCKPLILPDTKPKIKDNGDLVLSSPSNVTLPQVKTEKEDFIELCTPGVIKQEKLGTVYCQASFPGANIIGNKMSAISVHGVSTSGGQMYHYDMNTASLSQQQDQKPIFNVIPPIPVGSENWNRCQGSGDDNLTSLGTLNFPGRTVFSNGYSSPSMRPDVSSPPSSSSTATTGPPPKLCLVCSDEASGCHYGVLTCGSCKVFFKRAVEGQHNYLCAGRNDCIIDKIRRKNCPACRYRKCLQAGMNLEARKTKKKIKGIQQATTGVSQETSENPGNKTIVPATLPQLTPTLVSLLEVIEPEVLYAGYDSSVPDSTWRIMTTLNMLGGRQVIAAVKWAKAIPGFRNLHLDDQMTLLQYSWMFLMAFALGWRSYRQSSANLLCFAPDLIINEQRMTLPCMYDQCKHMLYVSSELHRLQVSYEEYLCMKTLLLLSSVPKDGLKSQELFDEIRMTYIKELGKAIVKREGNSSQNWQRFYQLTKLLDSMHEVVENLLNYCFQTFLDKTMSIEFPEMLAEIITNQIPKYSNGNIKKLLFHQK

Assay [18] in a line: qHTS assay for small molecule disruptors of the mitochondrial membrane potential (AID 720635). Further: potency means the concentration at half of the fitted maximal effect. In short, it runs like this: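 Mitochondrial membrane potential tracked with Mito-MPS dye, red aggregates (ex 540/em 590 nm) against green monomers (ex 490/em 535 nm). Compound treatment 1 hr at 37C, dye 30 min in HepG2.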

As to `BrC(Br)C(Br)(Br)Br`, the Potency result in assay [1], in assay [2], in assay [3], in assay [4], in assay [7] and in assay [10] was “inactive” in each case. The Potency entry in assay [14], in assay [16] and in [17] was “inactive” each time. The compound was classed as inactive in [5], in [6], in [8], in assay [9], in assay [11] and in [12]. The compound was called inactive in assay [13] and in assay [15].
`c1ccc2c(c1)[nH]c1cnccc12`: the Potency result in [1], in assay [2], in [3], in assay [4], in assay [18] and in assay [7] was “inactive” throughout. Also, the Potency entry in [10] is “inactive”. For the same compound, the call in assay [5], in assay [6], in assay [8], in assay [9], in assay [11] and in assay [12] was inactive. Also, the result in assay [13] and in assay [15] was inactive.
Turning to `C[C@]12CC[C@H]3[C@@H](CCC4=CC(=O)CC[C@@]43C)[C@@H]1CC[C@@H]2O`, the Potency result in assay [1], in assay [2], in assay [3], in [4], in assay [7] and in [10] was “inactive” throughout. Also, the Potency entry in assay [14] and in [16] was “inactive” each time. In addition, the compound was called inactive in assay [5], in assay [6], in assay [8], in [9], in assay [11] and in assay [12]. Also, in assay [15], the compound was called inactive.
As to `O=[N+]([O-])c1ccc(Oc2ccc(C(F)(F)F)cc2[N+](=O)[O-])cc1`, the Potency entry in assay [1], in assay [2], in assay [3], in [7], in assay [10] and in [14] was “inactive” in each case. Moreover, the Potency result in [16] and in [17] was “inactive” throughout. The results for the Potency in assay [4] and in [18] were 19.3 µM (active) and 12.2 µM (active), respectively. Also, the call in [5], in assay [6], in [8], in assay [9], in assay [11] and in assay [12] was inactive. Moreover, in assay [15], the compound was called inactive.
Consider `O=[N+]([O-])c1cc([N+](=O)[O-])c2ccccc2c1`, for which the Potency result in assay [1], in assay [2], in [3], in assay [7], in [10] and in assay [14] was “inactive” throughout. Also, the Potency result in [16] and in [17] was “inactive” in each case. The Potency in assay [18] was 10.9 µM (active). Also, the call in [5], in assay [6], in [8], in assay [9], in [11] and in assay [12] was inactive. Besides, the compound was called inactive in assay [13] and in assay [15].
Regarding `C=CC(=O)OCC(COC(=O)C=C)(COC(=O)C=C)COC(=O)C=C`, the Potency in [1] is 5.45 µM (active); in assay [2] it was 6.86 µM (active); in assay [3], 12.2 µM (active). For the same compound, the Potency entry in assay [4], in [7], in assay [10], in assay [14] and in assay [16] was “inactive” throughout. Further, the compound was called inactive in [5], in assay [6], in [8], in [9], in [11] and in [12]. Moreover, the compound was classed as inactive in assay [15].
On to `CC(C)(C)c1cc([N+](=O)[O-])cc(C(C)(C)C)c1O`, for which the Potency result in assay [1], in assay [7], in assay [10], in assay [14] and in assay [16] was “inactive” throughout. For the same compound, the Potency was 48.6 µM (active) in assay [2], 13.7 µM (active) in assay [3] and 0.122 µM (active) in assay [18]. The outcome in [5], in assay [6], in [8], in [9], in [11] and in assay [12] was inactive. The compound was classed as inactive in assay [13] and in assay [15].
